Assay results: PubChem BioAssay (NCATS)
Values joined by “and” are separate entries in the source; they are usually repeats but may differ in a detail not shown here. Equal entries are not always repeated. Inconclusive results are not listed. Active and inactive are the calls of the source. Unless noted, the call rests on the fitted dose curve; in most records, active means well fitted curve in either direction with a large enough effect (not every such curve was filed as active); inconclusive means small, poorly fitted or top-dose-only effect, or another doubt; inactive means flat fitted curve, though single readings scatter.

Experiments:
[1] = target: Lysosomal acid glucosylceramidase (Homo sapiens) (UniProt P04062); assay: Glucocerebrosidase-p2 (AID 348; in the data active means potency below about 10 µM; further: potency means the concentration at half of the fitted maximal effect); conditions: purified GBA, blue fluorogenic substrate, 40 min
Method in brief: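 Compounds titrated from 0.6 nM upwards against 0.2 nM enzyme in pH 5.9 citric acid/KH2PO4, taurocholate, tween-20; blue fluorogenic substrate 80 uM, 40 min room temperature, stopped and read Ex 365/Em 440 for AC50.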

[2] = AP1 Signaling Pathway (AID 357); conditions: ME-180 AP-1-bla reporter, EGF-induced, beta-lactamase ratio, 5 h; at 7.69 µM (top of the series) unless noted;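 further: ME-180 reporter cells stimulated with EGF at its EC50 level; on the % scale 0 is the no-effect control and ±100 the full control effect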
Method in brief: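 Beta-lactamase reporter under AP-1 response element, ME-180 background. Stimulus: EC50 EGF. Compound exposure 5 h, 37 °C. Detection: CCF4, 2.5 h RT, 460/530 nm. Values: AC50 from titration.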

[3] = target: Cytochrome P450 1A2 (Homo sapiens) (UniProt P05177); assay: p450-cyp1a2 (AID 410; calls by dose curve; further: potency means the concentration at half of the fitted maximal effect;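 on activity change, negative = inhibition: -100% = full effect of reference inhibitor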); conditions: recombinant CYP1A2, luciferin-ME demethylation, luminescence; series mostly up to 57 µM
Method in brief: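 Luminescent readout of luciferin formed from Luciferin-ME by human CYP1A2; data normalized against complete inhibition by 57 uM furafylline. Enzyme 20nM, substrate 100uM at Km, 100mM KPO4 buffer, 60 min reaction at room temperature.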

[4] = NFAT Signaling Pathway (AID 444); conditions: Jurkat NFAT-bla M1, carbachol, beta-lactamase ratio, 5 h; at 7.69 µM (top of the series) unless noted;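 further: carbachol stimulus at about its EC50 of 1 µM final; on the % scale 0 is the no-effect control and ±100 the full control effect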
Method in brief: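 Jurkat cells with NFAT-driven β-lactamase reporter and co-expressed M1 receptor, stimulated with carbachol (final 1 uM, ~EC50), compound titration, 5 h at 37 °C. CCF4 loaded 1 h at RT; 460/530 nm ratio gave %activity and AC50.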

[5] = Stat Signaling Pathway (AID 446); conditions: ME-180 SIE beta-lactamase reporter, IL-6 stimulated, 5 h; at 7.69 µM (top of the series) unless noted;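 further: ME-180 cervical cancer cells given 40 pM IL-6 alongside compound; SIE-controlled beta-lactamase reporter measured as 460/530 nm FRET emission ratio; on the % scale 0 is the no-effect control and ±100 the full control effect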
Method in brief: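 ME-180 SIE-bla cells; overnight plating; cpd + IL-6 40 pM, 5 h, 37 C; LiveBLAzer 2.5 h RT; 460/530 nm emission ratio. Normalized to 300 pM IL-6 and 125 nM JAK inhibitor controls.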

[6] = target: Glucocorticoid receptor (Homo sapiens) (UniProt P04150); assay: GR-GFP Redistribution (AID 450;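 active means compounds whose dose series gives a full or clear partial fitted curve of increased nuclear translocation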; further: potency means the concentration at half of the fitted maximal effect); conditions: U2OS GR-GFP nuclear translocation, laser cytometry, 2 h
[7] = target: Glucocorticoid receptor (Homo sapiens) (UniProt P04150); assay: GR-EFC Redistribution (AID 451; calls by dose curve; further: potency means the concentration at half of the fitted maximal effect); conditions: CHO-K1 GR-EFC translocation, beta-gal luminescence, 2 h
Method in brief: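 CHO-K1 cells expressing nuclear EA and GR-ED fragments of b-gal; compounds titrated up to 46 uM final, 2 h at 37 C. GR nuclear translocation read as complemented b-gal luminescence after 1 h RT detection.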

[8] = target: Mitogen-activated protein kinase 10 (Mus musculus) (UniProt Q61831); assay: JNK3 AlphaScreen Assay (AID 530); conditions: JNK3 lysate, c-Jun phosphorylation; series mostly up to 57.1 µM;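 further: kinase came from lysate of stimulated human HepG2 cells; signal reports phosphorylation of biotinylated GST-cJun 1-79 at Ser73 with 10 µM ATP; on the % scale 0 is the no-effect control and ±100 the full control effect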
Method in brief: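 Pre-activated (IL-1β/TNFα) JNK3 in HepG2 lysates phosphorylates biotin-GST-cJun(1-79), 10 uM ATP; anti-phospho-cJun(Ser73) AlphaScreen read at room temperature, pH 7.6 Tris buffer. Compounds pre-incubated 15 min as titrations.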

[9] = target: 3',5'-cyclic-AMP phosphodiesterase 4B (Homo sapiens) (UniProt Q07343); assay: qHTS Assay for Inhibitors of PDE-IV (AID 607; active means well fitted activation curve with a large enough effect in the main read-out, with a control signal flat, not every such curve was filed as active; further: % of control where 0% means no effect); conditions: HEK293 ACTOne CNG channel cells, membrane potential fluorescence; series mostly up to 22.9 µM
Method in brief: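 ACTOne HEK293 cells carry a modified cAMP-gated CNG channel and express endogenous PDE4; plated 1000 cells/well, compounds up to 22.9 uM final. Membrane-potential dye fluorescence (ex 535/em 590) was read; parental cells received 10 uM forskolin + 100 uM RO 20-1724.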

[10] = qHTS Assay for Lipid Storage Modulators (AID 1519; calls by dose curve); conditions: Drosophila S3 cells, BODIPY lipid droplet/cell ratio, laser cytometry, cells loaded with oleic acid; for activity change, negative = inhibition: at 57.5 µM (top of the series)
Method in brief: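 Cells seeded at 5,000 per well were treated with compounds over a concentration series and loaded with oleic acid (400 uM, as added). Lipid droplet fluorescence (488 nm excitation, 500-530 nm channel) was read by laser-scanning cytometry and normalized to 20 uM Triacsin C.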

[11] = target: Cytochrome P450 3A4 (Homo sapiens) (UniProt P08684); assay: qHTS Assay for Inhibitors and Substrates of Cytochrome P450 3A4 (AID 884; active means well fitted curve in the direction sought with a large enough effect; an effect the other way counts as inactive or inconclusive; further: potency means the concentration at half of the fitted maximal effect; nearly all actives have a fitted effect of over 50% in size); conditions: recombinant CYP3A4, Luciferin-PPXE luminescence; series mostly up to 57.1 µM
Method in brief: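 20 nM human CYP3A4 with 25 uM Luciferin-PPXE (at KM) in 200 mM KPO4, preincubated 10 min with compound; NADPH regeneration started a 60 min RT reaction. Luciferin detected by luminescence, normalized to 57 uM ketoconazole as full inhibition.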

[12] = target: Cytochrome P450 3A4 (Homo sapiens) (UniProt P08684); assay: qHTS Assay for Activators of Cytochrome P450 3A4 (AID 885; active means well fitted curve in the direction sought with a large enough effect; an effect the other way counts as inactive or inconclusive; further: nearly all actives have a fitted effect of over 65% in size); conditions: recombinant CYP3A4, Luciferin-PPXE luminescence, 60 min; series mostly up to 57.1 µM
Method in brief: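 20nM CYP3A4 + 25uM Luciferin-PPXE (=KM), 200mM KPO4; cpd 10 min RT; NADPH regen, 60 min RT; stop w/ detection buffer, 20 min; luminescence. Normalized to 57 uM ketoconazole.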

[13] = Confirmation and Secondary Assay for Modulators of Hemoglobin Beta Chain Splicing at IVS2 654 locus (AID 910; active means well fitted curve in the direction sought with a large enough effect; an effect the other way counts as inactive or inconclusive;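 further: HeLa cells stably carrying EGFP split by mutant beta-globin IVS2-654 intron; % of control where 0% means no effect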); conditions: HeLa EGFP-654 splicing reporter, GFP fluorescence, 48 h; series mostly up to 38.3 µM
Method in brief: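 HeLa cells stably expressing EGFP interrupted by β-globin IVS2-654 intron, seeded overnight in Opti-MEM/2% FCS, then treated 2 days at 37 °C. Restored splicing read as total peak GFP intensity per well by laser scanning cytometry (488 nm excitation, 500–520 nm emission); 500 nM antisense PNA as control.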

[14] = Confirmation and Secondary Assay for Modulators of Hemoglobin Beta Chain Splicing at IVS2 705 locus (AID 930; active means well fitted curve in the direction sought with a large enough effect; an effect the other way counts as inactive or inconclusive;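 further: HeLa cells stably expressing the EGFP-705 splicing reporter; GFP fluorescence per well restored by corrected splicing of the IVS2-705 intron in EGFP; % of control where 0% means no effect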); conditions: HeLa EGFP-705 splicing reporter, GFP fluorescence, 48 h; series mostly up to 38.3 µM
Method in brief: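 Stable HeLa line with EGFP disrupted by mutant beta-globin intron 2 (705). Overnight attachment, then 2 days of compound at 37C, 5% CO2. Signal: peak GFP intensity summed over objects 5-250 µm.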

[15] = target: Ubiquitin carboxyl-terminal hydrolase 1 (Homo sapiens) (UniProt O94782); assay: Inhibitors of USP1/UAF1: Pilot qHTS (AID 504865; active means well fitted curve in the direction sought with a large enough effect; an effect the other way counts as inactive or inconclusive;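 further: rhodamine fluorescence freed from ubiquitin-rhodamine substrate followed over time; top concentration of the series differs between compounds; on the % scale 0 is the no-effect control and ±100 the full control effect; nearly all actives have a fitted effect of over 35% in size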); conditions: purified USP1/UAF1, Ub-rhodamine cleavage fluorescence; series mostly up to 54.9 µM
Method in brief: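 USP1/UAF1 complex (1nM) preincubated with compound 15 min at room temperature, then Ub-Rho substrate (150nM final) added. Fluorescence read kinetically at 480/540 nm, 6 reads every 60 seconds. Buffer: 50mM HEPES pH 7.8, 0.5mM EDTA, 0.1 mg/ml BSA, 1mM TCEP, 0.01% Tween-20.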

[16] = measured here: cell count channel max response
[17] = measured here: lipid channel max response

Chain of Ubiquitin carboxyl-terminal hydrolase 1 (Homo sapiens) (O94782 whole entry, looked up): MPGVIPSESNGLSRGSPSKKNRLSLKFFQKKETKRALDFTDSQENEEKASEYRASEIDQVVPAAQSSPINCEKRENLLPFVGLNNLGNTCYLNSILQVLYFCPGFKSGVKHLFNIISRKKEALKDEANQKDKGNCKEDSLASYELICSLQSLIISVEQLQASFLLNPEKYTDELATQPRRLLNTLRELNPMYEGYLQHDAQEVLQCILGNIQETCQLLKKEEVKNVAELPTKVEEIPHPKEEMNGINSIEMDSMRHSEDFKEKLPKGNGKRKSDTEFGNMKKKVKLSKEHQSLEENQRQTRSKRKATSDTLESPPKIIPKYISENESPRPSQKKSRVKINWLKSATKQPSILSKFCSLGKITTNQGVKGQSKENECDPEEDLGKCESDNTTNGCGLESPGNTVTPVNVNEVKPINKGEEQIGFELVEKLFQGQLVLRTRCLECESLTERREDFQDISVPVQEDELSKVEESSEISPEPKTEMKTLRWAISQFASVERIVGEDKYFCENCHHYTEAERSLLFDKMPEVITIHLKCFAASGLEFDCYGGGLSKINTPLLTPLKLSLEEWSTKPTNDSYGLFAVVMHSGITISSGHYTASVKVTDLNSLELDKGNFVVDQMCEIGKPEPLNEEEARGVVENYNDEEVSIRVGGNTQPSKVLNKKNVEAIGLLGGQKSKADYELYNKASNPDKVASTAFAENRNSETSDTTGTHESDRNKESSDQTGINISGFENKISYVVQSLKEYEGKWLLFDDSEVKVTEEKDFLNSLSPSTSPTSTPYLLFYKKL
Chain of 3',5'-cyclic-AMP phosphodiesterase 4B (Homo sapiens) (Q07343 whole entry, looked up): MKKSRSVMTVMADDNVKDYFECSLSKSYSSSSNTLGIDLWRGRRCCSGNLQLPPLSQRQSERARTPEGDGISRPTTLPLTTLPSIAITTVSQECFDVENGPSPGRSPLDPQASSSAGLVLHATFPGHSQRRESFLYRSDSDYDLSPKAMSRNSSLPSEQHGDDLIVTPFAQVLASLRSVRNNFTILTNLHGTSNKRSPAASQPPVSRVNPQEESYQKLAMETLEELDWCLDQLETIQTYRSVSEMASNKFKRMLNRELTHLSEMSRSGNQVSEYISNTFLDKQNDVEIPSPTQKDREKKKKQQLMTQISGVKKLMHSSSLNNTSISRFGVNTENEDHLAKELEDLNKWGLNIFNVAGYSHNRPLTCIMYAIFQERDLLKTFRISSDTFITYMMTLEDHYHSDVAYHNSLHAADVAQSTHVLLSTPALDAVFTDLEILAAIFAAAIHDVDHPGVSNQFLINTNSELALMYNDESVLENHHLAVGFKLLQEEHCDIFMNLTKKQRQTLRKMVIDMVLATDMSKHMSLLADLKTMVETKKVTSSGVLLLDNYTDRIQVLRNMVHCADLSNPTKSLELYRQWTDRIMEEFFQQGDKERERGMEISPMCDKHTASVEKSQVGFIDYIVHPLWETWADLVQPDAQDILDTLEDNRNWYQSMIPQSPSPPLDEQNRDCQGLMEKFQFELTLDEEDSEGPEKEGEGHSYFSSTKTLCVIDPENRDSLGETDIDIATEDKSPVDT
Chain of Glucocorticoid receptor (Homo sapiens) (P04150 whole entry, looked up, the tested form may be a part): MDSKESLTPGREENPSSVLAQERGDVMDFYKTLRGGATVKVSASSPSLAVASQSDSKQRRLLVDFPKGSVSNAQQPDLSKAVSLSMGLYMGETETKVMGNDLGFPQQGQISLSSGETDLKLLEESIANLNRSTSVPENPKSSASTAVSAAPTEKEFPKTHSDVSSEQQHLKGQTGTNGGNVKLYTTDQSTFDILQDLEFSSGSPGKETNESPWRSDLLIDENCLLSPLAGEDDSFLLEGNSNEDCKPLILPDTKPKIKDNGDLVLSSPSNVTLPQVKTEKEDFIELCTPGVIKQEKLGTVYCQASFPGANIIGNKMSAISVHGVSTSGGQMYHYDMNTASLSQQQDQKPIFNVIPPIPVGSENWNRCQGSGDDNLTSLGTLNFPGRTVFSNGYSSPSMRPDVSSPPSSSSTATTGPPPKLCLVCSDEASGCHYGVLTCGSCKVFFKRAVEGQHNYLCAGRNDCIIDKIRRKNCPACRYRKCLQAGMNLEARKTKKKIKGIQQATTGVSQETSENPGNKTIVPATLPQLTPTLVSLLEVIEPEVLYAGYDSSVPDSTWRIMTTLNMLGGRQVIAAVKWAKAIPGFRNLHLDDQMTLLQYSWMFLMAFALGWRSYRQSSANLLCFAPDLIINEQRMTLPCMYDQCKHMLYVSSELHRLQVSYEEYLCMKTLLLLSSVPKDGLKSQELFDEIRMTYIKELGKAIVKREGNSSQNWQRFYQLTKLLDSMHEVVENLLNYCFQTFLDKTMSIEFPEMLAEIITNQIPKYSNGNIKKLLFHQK
Chain of Cytochrome P450 1A2 (Homo sapiens) (P05177 whole entry, looked up): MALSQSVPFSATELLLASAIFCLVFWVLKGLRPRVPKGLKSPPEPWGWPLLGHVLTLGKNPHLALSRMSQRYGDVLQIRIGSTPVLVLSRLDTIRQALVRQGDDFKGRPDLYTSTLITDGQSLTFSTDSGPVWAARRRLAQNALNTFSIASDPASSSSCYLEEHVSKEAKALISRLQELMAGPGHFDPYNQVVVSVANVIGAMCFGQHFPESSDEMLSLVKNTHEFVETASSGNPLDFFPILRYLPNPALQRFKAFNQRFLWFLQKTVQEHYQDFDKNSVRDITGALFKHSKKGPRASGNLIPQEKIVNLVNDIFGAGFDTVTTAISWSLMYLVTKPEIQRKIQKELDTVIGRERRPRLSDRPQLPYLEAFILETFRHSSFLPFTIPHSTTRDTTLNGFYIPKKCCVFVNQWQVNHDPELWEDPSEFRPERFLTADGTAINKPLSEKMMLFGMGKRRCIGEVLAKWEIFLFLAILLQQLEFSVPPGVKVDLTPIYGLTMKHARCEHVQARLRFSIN
Chain of Lysosomal acid glucosylceramidase (Homo sapiens) (P04062 whole entry, looked up): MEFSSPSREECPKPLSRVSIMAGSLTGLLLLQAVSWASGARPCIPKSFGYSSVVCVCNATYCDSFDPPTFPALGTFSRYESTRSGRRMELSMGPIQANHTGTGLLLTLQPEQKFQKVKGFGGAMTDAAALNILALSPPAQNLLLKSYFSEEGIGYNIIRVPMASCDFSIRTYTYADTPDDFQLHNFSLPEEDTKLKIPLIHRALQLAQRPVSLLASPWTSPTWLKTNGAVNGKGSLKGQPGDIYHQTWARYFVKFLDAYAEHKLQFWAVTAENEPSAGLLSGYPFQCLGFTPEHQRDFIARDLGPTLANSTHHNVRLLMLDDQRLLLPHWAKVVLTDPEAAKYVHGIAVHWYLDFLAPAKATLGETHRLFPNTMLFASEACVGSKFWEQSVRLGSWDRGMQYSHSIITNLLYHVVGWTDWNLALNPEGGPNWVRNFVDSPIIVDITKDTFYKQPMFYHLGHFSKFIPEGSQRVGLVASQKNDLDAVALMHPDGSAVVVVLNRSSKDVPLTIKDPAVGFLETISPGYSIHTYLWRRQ
Chain of Cytochrome P450 3A4 (Homo sapiens) (P08684 whole entry, looked up): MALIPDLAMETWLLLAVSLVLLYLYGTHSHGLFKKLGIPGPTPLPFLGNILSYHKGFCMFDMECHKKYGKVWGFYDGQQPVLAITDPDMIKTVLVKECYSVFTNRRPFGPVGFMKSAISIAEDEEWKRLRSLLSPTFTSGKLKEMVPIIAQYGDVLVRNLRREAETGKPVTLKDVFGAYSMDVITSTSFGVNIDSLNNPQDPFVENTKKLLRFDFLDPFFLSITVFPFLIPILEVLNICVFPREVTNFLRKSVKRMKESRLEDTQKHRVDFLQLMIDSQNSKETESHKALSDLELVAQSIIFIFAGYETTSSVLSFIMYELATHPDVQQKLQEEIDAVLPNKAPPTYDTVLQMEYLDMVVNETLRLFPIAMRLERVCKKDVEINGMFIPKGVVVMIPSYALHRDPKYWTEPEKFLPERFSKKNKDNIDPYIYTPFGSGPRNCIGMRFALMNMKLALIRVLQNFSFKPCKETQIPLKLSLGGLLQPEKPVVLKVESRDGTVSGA

SMILES | Potency [1] | activity change, negative = inhibition [2] | Potency [3] | activity change, negative = inhibition [4] | activity, negative = inhibition [5] | Potency [6] | Potency [7] | Potency [8] | Potency [9] | activity change, negative = inhibition [10] | max response [10, 16] | max response [10, 17] | Potency [11] | Potency [12] | Potency [13] | outcome [14] | Potency [15]
N#CCCn1c(=O)cnc2cnc(N3CCNCC3)nc21 | > 11.4 µM (inactive) | -10.6% (inactive) | 12.6 µM (active) | 3.67% (inactive) | -12.7% (inactive) | > 9.22 µM (inactive) | > 46 µM (inactive) | inactive | inactive | 4.17% (inactive) | 14.3% | 19.4% | – | – | – | – | –
CS(=O)(=O)Nc1cccc(-c2nc(N3CCOCC3)c3ccccc3n2)c1 | > 11.4 µM (inactive) | -11.2% (inactive) | 5.01 µM (active) | 27.4% (inactive) | -10.3% (inactive) | > 46 µM (inactive) | > 46 µM (inactive) | inactive | – | 2.88% (inactive) | -24.3% | -22% | 1.58 µM (active) | inactive | inactive | inactive | inactive
CC1=CC(=O)CC(C)(C)C1(O)/C=C/C(C)=C\C(=O)O (stereo not drawn) | – | – | – | – | – | – | – | inactive | – | 8.24% (inactive) and 1.12% (inactive) | 12.7% and 14.4% | 25.4% and 14.8% | – | – | inactive | inactive | –
COc1ccc2[nH]cc(CCNc3ncncc3-c3ccccc3CN(C)C)c2c1 | > 11.4 µM (inactive) | -7.44% (inactive) | 20 µM (active) | -7.95% (inactive) | 0.332% (inactive) | > 46 µM (inactive) | > 46 µM (inactive) | inactive | inactive | 2.99% (inactive) | -0.105% | 4.99% | 0.631 µM (active) | inactive | inactive | – | inactive
N#Cc1cccc(-c2nc(Nc3ccncc3)c3ccccc3n2)c1 | 2.09 µM (active) | -0.676% (inactive) | 0.631 µM (active) | -19.2% (inactive) | 8.07% (inactive) | > 46 µM (inactive) | > 46 µM (inactive) | inactive | inactive | 5.79% (inactive) | 4.98% | 11.4% | – | inactive | inactive | inactive | –
CC(=O)N1CCC2(CC1)CCN(c1ccncc1)CC2 | > 11.4 µM (inactive) | -3.43% (inactive) | inactive | -17.4% (inactive) | -6.23% (inactive) | – | > 46 µM (inactive) | inactive | inactive | -1.07% (inactive) | -6.73% | -6.95% | – | – | – | – | –
COc1cccc(Nc2ncc3nc(C)c(=O)n(CCC#N)c3n2)c1 | > 11.4 µM (inactive) | -18.4% (inactive) | 1.26 µM (active) | 4.34% (inactive) | -8.39% (inactive) | > 9.22 µM (inactive) | > 46 µM (inactive) | inactive | inactive | -10.8% (inactive) | -22.6% | -28.8% | – | inactive | – | – | –
COc1ccc(C(=O)N2CCC3(CCN(C(=O)Nc4cccc(F)c4)CC3)CC2)cc1 | > 11.4 µM (inactive) | -28.3% (inactive) | inactive | 7.36% (inactive) | -5.59% (inactive) | – | > 46 µM (inactive) | inactive | inactive | 6.16% (inactive) | 13.8% | 22% | – | – | – | – | –
COc1ncc2nc(-c3ccc(Cl)cc3)c(=O)n(-c3ccccc3)c2n1 | > 11.4 µM (inactive) | -12.8% (inactive) | 1.58 µM (active) | -0.099% (inactive) | 0.109% (inactive) | – | > 46 µM (inactive) | inactive | inactive | -0.888% (inactive) | 12% | 16.2% | – | – | – | – | –
COCC(=O)N1CCC2(CCN(Cc3ccncc3)CC2)CC1 | > 11.4 µM (inactive) | 5.27% (inactive) | 10 µM (active) | -6.67% (inactive) | 1.05% (inactive) | – | > 46 µM (inactive) | inactive | inactive | 3.65% (inactive) | 13.5% | 19.1% | – | inactive | – | – | –
COc1cccc(-c2nccc(NC3CCNCC3)n2)c1 | > 11.4 µM (inactive) | 6.93% (inactive) | 6.31 µM (active) | 8.54% (inactive) | 14.2% (inactive) | > 46 µM (inactive) | > 46 µM (inactive) | inactive | inactive | 0.723% (inactive) | 4.24% | 1.95% | – | – | – | inactive | inactive
CNc1ncnc2ccc(-c3ccccc3OC)cc12 | > 11.4 µM (inactive) | 0.353% (inactive) | 2.51 µM (active) | 15.1% (inactive) | -15.7% (inactive) | > 46 µM (inactive) | > 46 µM (inactive) | inactive | inactive | 1.03% (inactive) | 0.392% | 0.542% | – | inactive | inactive | inactive | inactive
